Laboratory results as given in paper PMC4336329 (PLoS ONE, 2015).
Hit rate of the full screen: of about 310,000 compounds, about 14,000 (4.5%) showed an effect of 50% or more. The effect is printed as a negative number. The sample holds strong results, similar compounds and a random draw of the others, so the mix is not that of the screen.

Target: human ether-à-go-go-related gene (hERG) potassium channel (human, UniProt Q12809)
Test: primary screen, population patch clamp on CHO cells stably expressing hERG; higher = less effect of the substance
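Note: peak tail current of the secondary pulse compared with the same well before compound.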

Sequence of human ether-à-go-go-related gene (hERG) potassium channel (Q12809 whole entry, looked up): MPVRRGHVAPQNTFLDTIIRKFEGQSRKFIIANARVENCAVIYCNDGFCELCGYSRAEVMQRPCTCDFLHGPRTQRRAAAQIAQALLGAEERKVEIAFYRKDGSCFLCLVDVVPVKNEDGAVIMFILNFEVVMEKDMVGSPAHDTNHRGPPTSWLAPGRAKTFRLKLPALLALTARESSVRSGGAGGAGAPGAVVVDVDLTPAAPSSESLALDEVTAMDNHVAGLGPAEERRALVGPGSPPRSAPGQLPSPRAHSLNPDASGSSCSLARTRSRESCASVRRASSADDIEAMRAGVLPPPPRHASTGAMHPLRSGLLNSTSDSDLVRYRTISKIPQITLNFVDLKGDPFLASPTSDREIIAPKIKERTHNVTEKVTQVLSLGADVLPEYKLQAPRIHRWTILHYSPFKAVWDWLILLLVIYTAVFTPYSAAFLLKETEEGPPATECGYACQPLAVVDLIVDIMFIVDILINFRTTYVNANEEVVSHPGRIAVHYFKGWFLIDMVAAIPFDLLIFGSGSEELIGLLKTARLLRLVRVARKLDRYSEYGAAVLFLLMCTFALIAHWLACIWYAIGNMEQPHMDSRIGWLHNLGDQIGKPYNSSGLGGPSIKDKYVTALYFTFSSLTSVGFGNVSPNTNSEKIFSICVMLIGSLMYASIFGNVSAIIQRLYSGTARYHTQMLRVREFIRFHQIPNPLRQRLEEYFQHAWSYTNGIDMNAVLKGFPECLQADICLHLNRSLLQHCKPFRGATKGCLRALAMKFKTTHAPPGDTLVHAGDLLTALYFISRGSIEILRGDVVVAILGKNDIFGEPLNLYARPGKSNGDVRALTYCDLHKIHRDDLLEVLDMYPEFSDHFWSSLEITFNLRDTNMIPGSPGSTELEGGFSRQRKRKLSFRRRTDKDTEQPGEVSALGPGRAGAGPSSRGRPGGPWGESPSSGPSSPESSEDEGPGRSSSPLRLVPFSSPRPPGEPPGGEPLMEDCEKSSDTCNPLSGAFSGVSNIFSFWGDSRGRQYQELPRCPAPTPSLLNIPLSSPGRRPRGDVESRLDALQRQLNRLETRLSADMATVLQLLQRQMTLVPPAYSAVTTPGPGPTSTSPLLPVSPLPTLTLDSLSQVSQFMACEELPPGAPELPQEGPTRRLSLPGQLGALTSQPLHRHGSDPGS

| Compound | hERG current change (%, negative = inhibition) at 10uM |
| --- | --- |
| CN(C)C(C)(C)/C=C/C(O)(c1ccccc1)c1ccccc1 | -36.6% |
| COc1cccc(CC2(CO)CCCN(C(=O)c3cc[n+]([O-])cc3)C2)c1 (stereo not drawn) | 10.4% |
| O=C(CN1CCN(S(=O)(=O)c2ccc(F)cc2)CC1)Nc1ccc(Cl)c(C(F)(F)F)c1 | 9.48% |
| O=C(NCCCN1CCOCC1)/C(=C/c1cccs1)NC(=O)c1ccccc1 | -21.8% |
| COc1cc(OC)c(OC)cc1CN1CCN(c2ccccc2OC)CC1 | -31.1% |
| O=C(c1ccco1)N1CCN(Cc2cc(=O)c(OCc3cccc(F)c3)co2)CC1 | -76.4% |
| Cc1ccc(N(CC(=O)NC2CCCC2)C(=O)CCCC(=O)Nc2ccccn2)cc1C | 2.86% |
| CCc1ccc(NC(=O)COc2cccc(-n3cnnn3)c2)cc1 | -68% |
| COc1ccc(C(CNC(=O)COc2ccccc2)N2CCCCC2)cc1 (stereo not drawn) | -29.3% |
| Cc1nn(-c2cc(N3CCNCC3)ccc2[N+](=O)[O-])c(=O)c2ccccc12 | -11.4% |
| O=S(=O)(c1ccc(Br)s1)N1CCN(c2ccnc3cc(Cl)ccc23)CC1 | -14.8% |
| Nc1nc(SCCO)[nH]c(=O)c1NC(=O)c1ccc(Br)o1 | 23.8% |
| CCN(c1ccccc1)S(=O)(=O)c1cccc(C(=O)NCC(c2cccs2)N(C)C)c1 (stereo not drawn) | -48.6% |
| Cc1ccc(S(=O)(=O)c2cc3c(=O)n4ccccc4nc3n(Cc3ccco3)c2=N)cc1 | -11.2% |
| CCc1cc2ccc(OC)cc2nc1SCC(=O)N1CCN(C(=O)c2ccco2)CC1 | -49.1% |
| Cc1ccc(CNc2oc(COc3ccccc3Cl)nc2C#N)cc1 | 13.2% |
| N=c1c(C(=O)NCc2ccco2)cc2c(=O)n3ccccc3nc2n1CCc1ccccc1 | -76.7% |
| Cc1cc(NC(=O)CCN2CCN(Cc3ccccc3)CC2)ccc1Br.Cl | -28% |
| COCCN(CC(=O)NCc1ccc(OC)cc1)C(=O)CCC(=O)Nc1nccs1 | -8.1% |
| O=C(NN1C(=O)C2C3C=CC([C@H]4CC34)[C@@H]2C1=O)c1ccc(Br)cc1 (stereo partly drawn) | 8.18% |
| Cc1nn(Cc2ccccc2)c(=O)n1N(C)c1ncc(C(F)(F)F)cc1Cl | -7.74% |
| Cc1ccccc1NC(=O)C(Cc1ccccc1)n1cccc1 (stereo not drawn) | -0.159% |
| Cc1cc(-n2cccn2)ccc1CN1CCN(CC(C)C)C(CCO)C1 (stereo not drawn) | -45.5% |

| Compound | hERG current change (%, negative = inhibition) at 10uM |
| --- | --- |
| CCCCC(=O)Nc1ccc(C(=O)N2CCCC(C(=O)OCC)C2)cc1 (stereo not drawn) | 7.66% |
| Cc1csc(NC(=O)C2CCN(S(=O)(=O)c3cccs3)CC2)n1 | -27.3% |
| CCOC(=O)C1CCCN(CCC(=O)Nc2cc(C)ccc2C)C1.Cl (stereo not drawn) | -67.2% |
| Cc1cccc(C(=O)N2N=C(c3ccc(NS(C)(=O)=O)cc3)CC2c2cccs2)c1 (stereo not drawn) | -8.44% |
| O=C([O-])c1cc(-c2ccccc2)cc(-c2ccccc2)[n+]1Cc1ccccc1 | -10.1% |
| Cc1ccc(-n2c(C)nc3ccsc3c2=O)cc1 | 1.42% |
| O=C(COC(=O)c1ccc(Cl)c(S(=O)(=O)N2CCCCC2)c1)NCC1CCCO1 (stereo not drawn) | -14.1% |
| COC(=O)c1ccc(/C=C2\Oc3ccccc3NC2=O)cc1 | 15.5% |
| O=C(CCc1nnc2ccc(NCc3ccccc3Cl)nn12)NC1CCCCC1 | -7.98% |
| CN(C)CCCNC(=O)c1cc(C(=O)c2ccccc2)c[nH]1 | 10.5% |
| CC(=O)N1CCN(c2ccc(N=Cc3c(O)n(-c4ccc(Cl)cc4)c(=O)[nH]c3=O)cc2)CC1 | 1.55% |
| Cc1cc(OCC(=O)NCc2ccncc2)c2c3c(c(=O)oc2c1)CCC3 | -10.3% |
| COc1ccc(S(=O)(=O)N2CCC(C(=O)NCCC(=O)NCc3cccc(OC)c3)CC2)cc1 | -4.05% |
| Cc1c(Cl)ccc2c(C(=O)NC(C)c3ccncc3)cc(-c3ccncc3)nc12 (stereo not drawn) | -59.3% |
| Cc1nnc(N2CCC(C(=O)N3CCCCC3)CC2)c2nn(-c3ccc(Cl)cc3)c(C)c12 | -73.9% |
| C/C(=N\NC(=S)NCc1ccccc1)c1ccc(Br)cc1 | 22.8% |
| C=CCOc1cccc(C2C(C(=O)c3cccs3)=C(O)C(=O)N2Cc2cccnc2)c1 (stereo not drawn) | -1.2% |
| COc1ccc(C(=O)NNC(=O)C23CC4CC(CC(C4)C2)C3)cc1OC | 0.327% |
| CCOC(=O)N1CCN(C(=O)COC(=O)COc2c(C)cc(C)cc2C)CC1 | -9.8% |
| C/C(=C\c1ccco1)CN1CCC(N2CCC(C(=O)N3CCOCC3)CC2)CC1 | -78.9% |
| OCCC1CN(Cc2cnc(-c3ccc(Cl)cc3)nc2)CCN1C1CCCCC1 (stereo not drawn) | -73.6% |
| COc1ccccc1CCNC(=O)CSc1nc(-c2ccco2)cc(C(F)(F)F)n1 | 27.1% |
